From paper PMC5540273 (PLoS ONE, 2017)

What was measured:
Conditions in all cases: concentration: 1 μM, replicates: in singlicate; n = 1
LCK = tested on: LCK
LIMK1 = tested on: LIMK1
LIMK2 = tested on: LIMK2
LKB1 = tested on: T1, LKB1
T1 construct: gene STK11

LOK = tested on: T2, LOK
T2 construct: gene STK10

LRRK2 = tested on: LRRK2
LTK = tested on: LTK
LYN = tested on: LYN
LZK = tested on: T3, LZK
T3 construct: gene MAP3K13

MAK = tested on: MAK
MAP3K15 = tested on: MAP3K15
MAP3K1 = tested on: MAP3K1
MAP3K2 = tested on: MAP3K2
MAP3K3 = tested on: MAP3K3
MAP3K4 = tested on: MAP3K4
MAP4K2 = tested on: MAP4K2
MAP4K3 = tested on: MAP4K3
MAP4K4 = tested on: MAP4K4
MAP4K5 = tested on: MAP4K5
MAPKAPK2 = tested on: MAPKAPK2
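Further: KINOMEscan kinase panel screen.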

Row | Compound | %Inh (LCK) | %Inh (LIMK1) | %Inh (LIMK2) | %Inh (LKB1) | %Inh (LOK) | %Inh (LRRK2) | %Inh (LTK) | %Inh (LYN) | %Inh (LZK) | %Inh (MAK) | %Inh (MAP3K15) | %Inh (MAP3K1) | %Inh (MAP3K2) | %Inh (MAP3K3) | %Inh (MAP3K4) | %Inh (MAP4K2) | %Inh (MAP4K3) | %Inh (MAP4K4) | %Inh (MAP4K5) | %Inh (MAPKAPK2)
1 | COc1cc(Nc2nccc(N3CCC(NC(=O)c4cc5ccccc5s4)C3)n2)cc(OC)c1OC (stereo not shown) [GSK1379760] | 29% | 17% | 24% | 14% | 84% | 0% | 13% | 31% | 30% | 23% | 0% | 7% | 0% | 11% | 16% | 13% | 8% | 25% | 28% | 0%
2 | COCCOCCOc1cc2ncc3c4ccc(C#N)cc4[nH]c3c2cc1OC | 35% | 16% | 1% | 15% | 73% | 95.4% | 34% | 31% | 1% | 0% | 65% | 0% | 0% | 4% | 17% | 11% | 39% | 42% | 19% | 0%
3 | NCCCC(NC(=O)c1cc(Br)c(-c2ccnc3[nH]ccc23)s1)c1ccccc1.O=C(O)C(F)(F)F.O=C(O)C(F)(F)F (stereo not shown) [GSK1287544] | 9% | 6% | 6% | 0% | 0% | 42% | 0% | 0% | 0% | 34% | 23% | 9% | 24% | 0% | 9% | 31% | 4% | 17% | 2% | 0%
4 | COc1cc(Nc2nccc(-c3c(-c4cccc(NC(=O)c5c(F)cccc5F)c4)nn4ncccc34)n2)cc(OC)c1OC [GSK327238] | 99.8% | 42% | 8% | 0% | 99.3% | 0% | 61% | 99.3% | 0% | 12% | 0% | 11% | 95.4% | 92.9% | 88% | 12% | 83% | 67% | 98.8% | 7%
5 | COc1ccc(Nc2nccc(N3CCC(NC(=O)Nc4cccc(OC)c4)C3)n2)cc1 (stereo not shown) [GSK1379742] | 13% | 4% | 0% | 0% | 0% | 14% | 0% | 0% | 0% | 17% | 0% | 0% | 0% | 0% | 23% | 0% | 5% | 0% | 0% | 9%
6 | O=c1[nH]cc(-c2ccc(N3CCOCC3)cc2)c2sc(-c3cn[nH]c3)cc12 [GSK2276055] | 9% | 0% | 0% | 0% | 0% | 0% | 5% | 0% | 0% | 30% | 0% | 16% | 12% | 0% | 21% | 27% | 0% | 1% | 2% | 0%
7 | Cl.c1ccc(-c2ccc3c(Nc4ccc5[nH]ccc5c4)ccnc3c2)nc1 [GW440138] | 70% | 0% | 0% | 0% | 51% | 0% | 18% | 47% | 39% | 1% | 0% | 1% | 0% | 0% | 9% | 46% | 0% | 12% | 0% | 9%
8 | Fc1ccc(-c2ncn(C3CCNCC3)c2-c2ccnc(Oc3ccc(-c4ccccc4)cc3)n2)cc1 [SB-245391] | 0% | 0% | 0% | 0% | 21% | 0% | 12% | 9% | 0% | 10% | 22% | 25% | 22% | 29% | 14% | 44% | 3% | 9% | 26% | 0%
9 | Cl.NC(=O)c1cccc(Nc2nccc(Nc3ccc(Oc4c(Cl)cccc4Cl)c(Cl)c3)n2)c1 [GW659009] | 54% | 12% | 0% | 0% | 49% | 17% | 80% | 34% | 0% | 27% | 18% | 0% | 0% | 3% | 0% | 10% | 0% | 0% | 0% | 0%
10 | COc1ccc(Nc2nccc(NCCNC(=O)c3cc4ccccc4s3)n2)cc1 [GSK1379896] | 19% | 0% | 0% | 1% | 0% | 0% | 0% | 0% | 0% | 27% | 0% | 15% | 0% | 0% | 24% | 0% | 0% | 1% | 8% | 2%
11 | O=C(O)C(F)(F)F.O=C(O)C(F)(F)F.O=c1[nH]ccc2nc(N[C@@H]3CCCNC3)nc(Nc3ccc(S(=O)(=O)N4CCOCC4)cc3)c12 [GSK2177277] | 78% | 0% | 0% | 92.1% | 78% | 88% | 79% | 73% | 59% | 0% | 67% | 22% | 100% | 99.9% | 0% | 100% | 99% | 97.6% | 99.8% | 65%
12 | O=C(Nc1cccc(-c2nn3ncccc3c2-c2ccnc(Nc3ccccc3)n2)c1)c1c(F)cccc1F [GSK198271] | 99.3% | 75% | 0% | 3% | 99% | 0% | 0% | 99.4% | 0% | 19% | 0% | 3% | 35% | 0% | 35% | 0% | 33% | 33% | 84% | 24%
13 | COc1cc(Nc2nccc(-c3c(-c4cccc(NC(=O)c5c(F)cccc5F)c4)nn4ccccc34)n2)cc(OC)c1OC [GSK323521] | 23% | 2% | 12% | 0% | 85% | 0% | 26% | 28% | 0% | 9% | 0% | 27% | 56% | 20% | 65% | 37% | 71% | 0% | 70% | 24%
14 | CNC(=O)c1ccccc1Nc1nc(Nc2ccc(N3CCOCC3)cc2)ncc1Cl.Cl [GSK1576028] | 99.6% | 46% | 30% | 51% | 96.4% | 92.7% | 100% | 92.6% | 89% | 11% | 36% | 22% | 99.5% | 99.4% | 90.1% | 93.5% | 98.9% | 28% | 81% | 0%
15 | CN1CCN(CCCNc2nccc(-c3c(-c4ccc(F)cc4)nn4cc(C(F)(F)F)ccc34)n2)CC1 [GW621581] | 36% | 0% | 0% | 5% | 0% | 69% | 0% | 0% | 0% | 3% | 4% | 4% | 0% | 0% | 0% | 0% | 30% | 33% | 0% | 5%
16 | Cn1cc(-c2[nH]c3cc(NC(=O)[C@H](N)C4CCCCC4)cc4c3c2C=NNC4=O)cn1 | 90.7% | 90.6% | 96.6% | 94.3% | 17% | 56% | 0% | 76% | 0% | 0% | 52% | 35% | 98.3% | 94.8% | 9% | 97.3% | 86% | 48% | 52% | 0%
17 | O=C(NC1CCN(c2ccnc(Nc3ccc(F)cc3)n2)C1)c1cc2ccccc2s1 (stereo not shown) [GSK1379716] | 32% | 0% | 0% | 19% | 0% | 0% | 10% | 0% | 23% | 38% | 0% | 16% | 12% | 0% | 0% | 0% | 0% | 0% | 0% | 32%
18 | Nc1n[nH]c2cnc(-c3ccccc3)cc12 [SB-642124] | 0% | 19% | 1% | 0% | 0% | 12% | 0% | 3% | 0% | 37% | 21% | 14% | 12% | 0% | 23% | 31% | 3% | 17% | 0% | 20%
19 | CCCCc1nn2ncccc2c1-c1ccnc(Nc2ccc(N3CCN(C)CC3)cc2)n1 [GW684941] | 99.1% | 70% | 97% | 0% | 60% | 60% | 0% | 83% | 28% | 20% | 9% | 16% | 37% | 49% | 40% | 0% | 12% | 0% | 21% | 0%
20 | COc1cccc(C(=O)Nc2cccc(Oc3ccc4nc(NC(=O)C5CC5)cn4n3)c2)c1 | 99.2% | 19% | 23% | 0% | 96.2% | 3% | 27% | 92.9% | 0% | 0% | 0% | 9% | 0% | 24% | 10% | 0% | 69% | 48% | 49% | 0%
